Results on 29 compounds are retold here after PubChem BioAssay AID2590 (National Center for Advancing Translational Sciences (NCATS), 2010).

Each structure is given as a SMILES string. “And” between values parts separate entries of the source, which are not always exact repeats. Equal values may be shown once. Records with an inconclusive call do not appear. The source made the active and inactive calls. Calls come from the whole dose curve; as a rule, active = well fitted curve in the direction sought with a large enough effect; inconclusive = small, poorly fitted or top-dose-only effect, or another doubt; inactive = no such curve, though single readings can be large or run the other way.
Potency is the fitted concentration of half-maximal effect.

The target of this test is Lysosomal acid glucosylceramidase (Homo sapiens) (UniProt P04062). Kind of test: qHTS Assay for Inhibitors and Activators of N370S glucocerebrosidase as a Potential Chaperone Treatment of Gaucher Disease: Primary Screen Confirmation.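 For Potency: enzyme source is Gaucher patient spleen homogenate not purified recombinant protein.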 Particulars: N370S glucocerebrosidase enzyme activity, fluorogenic substrate; series mostly up to 54 µM. The gist of the method: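 Patient-spleen homogenate carrying N370S GC (27 ug) in pH 5.0 citrate buffer with 0.01% Tween-20, 1 mM 4-methylumbelliferyl-beta-glucoside, 40 min at 37C; fluorescence 365/440 nm after NaOH/glycine stop; AC50 from Hill fits.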
Chain of Lysosomal acid glucosylceramidase (Homo sapiens) (P04062 whole entry N409S): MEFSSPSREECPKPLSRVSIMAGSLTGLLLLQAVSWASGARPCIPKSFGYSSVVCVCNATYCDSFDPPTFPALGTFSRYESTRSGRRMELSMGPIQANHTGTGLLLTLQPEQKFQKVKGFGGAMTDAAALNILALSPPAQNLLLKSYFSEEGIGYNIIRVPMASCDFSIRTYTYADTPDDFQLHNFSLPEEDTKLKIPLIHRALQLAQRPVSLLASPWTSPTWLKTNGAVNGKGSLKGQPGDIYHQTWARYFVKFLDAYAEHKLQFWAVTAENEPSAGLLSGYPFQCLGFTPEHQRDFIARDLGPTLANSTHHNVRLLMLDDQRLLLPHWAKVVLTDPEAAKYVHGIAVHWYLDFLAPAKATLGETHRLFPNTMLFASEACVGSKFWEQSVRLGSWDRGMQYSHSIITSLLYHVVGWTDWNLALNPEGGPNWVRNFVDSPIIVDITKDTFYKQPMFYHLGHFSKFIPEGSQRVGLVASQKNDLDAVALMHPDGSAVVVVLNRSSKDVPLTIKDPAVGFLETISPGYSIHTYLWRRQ
Background: Quantitative high-throughput screening tests each substance at several concentrations.
For `c1ccc(CNc2nc(-c3ccccc3)nc3ccccc23)cc1`, the Potency was 10.1 µM (active). For `Cc1ccccc1-c1nccc(NCc2cccs2)n1` the value was 15.8 µM (active); for `O=C(NCCCc1cnc[nH]1)NCCCN(Cc1ccc(Cl)c(Cl)c1)c1ccc(Br)cn1`, 1.03 µM (active); for `O=S(=O)(c1ccc(Br)cc1)N1CCN(c2nc(-c3cccs3)nc3ccccc23)CC1`, 1.3 µM (active). Turning to `Cc1csc(NC(=O)CN2C(=O)c3ccccc3S2(=O)=O)n1`, the Potency entry is “inactive”. For `O=S(=O)(c1ccc2ccccc2c1)N1CCN(c2nc(-c3ccccc3)nc3ccccc23)CC1` the value was 4.61 µM (active); for `CCOC(=O)c1ccc(Nc2cc(C)nc(-c3ccccc3)n2)cc1`, 10.3 µM (active); for `CCOC(=O)c1ccc(S(=O)(=O)N2CCN(c3nc(-c4cccs4)nc4ccccc34)CC2)cc1`, 0.819 µM (active). Regarding `CCCCNC(=O)c1cc2c(=O)n3cccc(C)c3nc2s1`, the Potency entry was “inactive”. For `O=C(/C=C/c1ccc(O)cc1)c1ccc(O)cc1O` the value was 11.2 µM (active); for `NC(=NCCCCCCN=C(N)/N=C(\N)Nc1ccc(Cl)cc1)/N=C(\N)Nc1ccc(Cl)cc1`, 11.6 µM (active) and 18.3 µM (active) and 16.3 µM (active); for `Cc1ccc(Nc2cc(C)nc(-c3ccccc3)n2)cc1`, 4.11 µM (active). For `O=S(=O)(c1ccc(F)cc1)N1CCN(c2nc(-c3cccs3)nc3ccccc23)CC1` the value was 1.27 µM (active) and 713 nM (active); for `Cc1cc(C)cc(N(CC(=O)NC2CCCCCC2)S(=O)(=O)c2c(C)[nH]c(=O)[nH]c2=O)c1`, 1.12 µM (active); for `O=C(Nc1cnn(Cc2ccc(F)cc2)c1)c1cnn2c(C(F)F)cc(-c3ccccc3)nc12`, “inactive”.

On to `CC(Nc1nc(-c2ccccc2F)nc2ccccc12)c1ccccc1` (centres undefined), for which the Potency was 3.66 µM (active). For `S=C(NCCCc1cnc[nH]1)NCCCN(Cc1ccc(Cl)cc1)c1ccc(Br)cn1`, the Potency is 1.16 µM (active). For `CCOC(=O)c1ccc(S(=O)(=O)N2CCN(c3nc(-c4ccccc4)nc4ccccc34)CC2)cc1` the value was 5.17 µM (active); for `CCOc1ccc(N(CC(=O)NC2CCCCCC2)S(=O)(=O)c2c(C)[nH]c(=O)[nH]c2=O)cc1`, 7.94 µM (active); for `O=S(=O)(c1cc(Cl)cc(Cl)c1)N1CCN(c2nc(-c3cccs3)nc3ccccc23)CC1`, 2.53 µM (active). For `S=C(NCCCc1cnc[nH]1)NCCCN(Cc1ccc(Cl)cc1)c1cc(-c2ccccc2)ccn1`, the Potency was 5.66 µM (active). For `CCC1CN(S(=O)(=O)c2ccc3c(c2)NC(=O)CC(=O)N3)c2cc(Cl)ccc2O1` (centres undefined) the value was 2.91 µM (active).

Regarding `O=S(=O)(c1cnc2ccccc2c1)N1CCN(c2nc(-c3cccs3)nc3ccccc23)CC1`, the Potency was 0.897 µM (active). For `COc1ccc(N(CC(=O)NC2CCCCC2)S(=O)(=O)c2c(C)[nH]c(=O)[nH]c2=O)cc1` the value was 11.2 µM (active).

In the case of `CCOc1ccccc1NC(=O)CN(c1ccc(C)cc1)S(=O)(=O)c1c(C)noc1C`, the Potency entry is “inactive”.

As for `O=S(=O)(c1ccc(Cl)cc1)N1CCN(c2nc(-c3ccccc3)nc3ccccc23)CC1`, the Potency is 5.8 µM (active).

Turning to `Cc1ccccc1NC(=O)Nc1ccccn1`, the Potency entry was “inactive”. For `CCCCN(CCCN)c1ccc(Br)cn1` the value was “inactive”. For `O=S(=O)(c1cccc(C(F)(F)F)c1)N1CCN(c2nc(-c3cccs3)nc3cc(Cl)ccc23)CC1` the value was “inactive”.
